sPLA2-III inh – Inhibits HGIII-sPLA2 liposome hydrolysis, primary screen; Q9NZ20; inhibition, % at 12.2 µM; AID 743126; hit rate 0.56% among 370,000; QFRET BODIPY PC-A2 liposome hydrolysis, fluorescence;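 active = inhibition above mean plus 3 SD of compounds lying within the high and low control bounds, cut at about 19% in these data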;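 also: 0% = median of test compound wells and 100% = no enzyme DMSO wells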
UBC13 inh – blocks human UBC13 polyubiquitin chain formation; AID 485273; TR-FRET; hit rate 0.47% among 330,000; inhibition, % at 20 µM; P61088; in the data active = inhibition above about 45%, passing the limit was not always enough
Target sequence (P61088 whole entry, looked up): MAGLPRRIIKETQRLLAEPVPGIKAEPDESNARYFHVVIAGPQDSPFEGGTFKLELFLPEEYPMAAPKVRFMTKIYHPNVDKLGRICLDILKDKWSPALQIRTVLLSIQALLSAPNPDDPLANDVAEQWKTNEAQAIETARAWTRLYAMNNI
SUMO HTRF inh – SUMOylation inhibition; P63279; HTRF SUMOylation assay, SAE1/SAE2 + UBC9, in vitro; inhibition, % at 35 µM; hit rate 0.36% among 290,000; AID 2006; in the data active = inhibition above about 50%, passing the limit was not always enough
Target sequence (P63279 whole entry, looked up): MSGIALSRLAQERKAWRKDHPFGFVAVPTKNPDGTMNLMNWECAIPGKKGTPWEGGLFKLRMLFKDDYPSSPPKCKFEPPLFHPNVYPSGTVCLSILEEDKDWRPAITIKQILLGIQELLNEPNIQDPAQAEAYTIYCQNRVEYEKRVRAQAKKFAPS
GRIN3A LBD mod – NR3A (human) ligand-binding domain modulation | NR3A LBD differential scanning fluorimetry, Tm shift; 0% = protein alone, 100% = glycine-bound protein | Tm shift relative to glycine control, % at 25 µM | hit rate 2.5% among 340,000;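 active = melting temperature shift of at least 10% of the positive control shift, at one fixed dose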
Starred values were filed as active, the others as inactive; ? = inconclusive; nt = no result shown. The list is not random: actives were taken first. Their share in the collection is about 3.3%.

SMILES	sPLA2-III inh	UBC13 inh	SUMO HTRF inh	GRIN3A LBD mod
COc1ccc(-n2c(SCC(=O)Nc3cc(C)c(NC(=O)c4ccccc4)cc3OC)nnc2-c2ccco2)cc1	-8.5	nt	nt	nt
Cc1nc(NC(=O)/C=C/c2ccccc2)sc1C(=O)Nc1ccccc1	2.5	-4.3	11.9	20.9*
COc1cc(/C=N/NC(=O)c2cccc([N+](=O)[O-])c2)ccc1OCc1ccccc1	-3.4	-13.9	-32.3	22.2*
COc1cccc(N(C)C(=O)[C@@H](C2CC2)[C@@H](O)c2ccc(C(C)=O)cc2)c1	0.0	nt	nt	nt
COc1ccc(OC)c2c1sc(=NC(=O)C1CC1)n2C	18.2	4.7	20.9	0.5
CCCCOc1ccc(C(=O)NC2CCCCN(Cc3ccccc3C)C2=O)cc1 (configuration not stated)	-0.3	nt	nt	nt
C/C(=C/c1[nH]c(N)[n+](CC2CC2)c1Cc1ccccc1)Cn1[nH]c(=O)n(-c2ccccc2)c1=O	1.2	nt	nt	nt
Cc1cccc(NC(=O)CSc2cc(C)c(C#N)c3nc4ccccc4n23)c1	8.6	-4.6	-8.2	12.7*
Cc1cccc(Cn2cc(COC(=O)NCCc3c[nH]c4ccccc34)nn2)c1	-88.9	nt	nt	nt
COc1ccccc1Nc1nc(-c2ccc([N+](=O)[O-])cc2)nc2ccccc12	-3.7	-0.1	nt	39.4*
O=[N+]([O-])c1cc(C(F)(F)F)ccc1NCCNC(=S)Nc1ccc(Cl)cc1	3.9	-16.6	-19.7	15.4*
COc1cccc(NC(=O)/C=C/c2ccccc2[N+](=O)[O-])c1	-0.2	9.9	-4.7	26.8*
CN1/C(=C\C(=O)c2cccc([N+](=O)[O-])c2)Sc2ccccc21	2.3	-2.4	21.2	12.4*
COc1ccc(/C=N/Nc2nc(N3CCCCC3)nc(N3CCCCC3)n2)cc1[N+](=O)[O-]	-1.7	-13.0	-1.3	-0.8
CC(=O)c1ccc(NC(=O)C2CCN(S(=O)(=O)c3ccc4c(c3)N(C(C)=O)CCO4)CC2)cc1	-1.1	0.0	10.2	19.2*
CCc1nnc(NC(=O)c2cc(-c3ccco3)nc3ccccc23)s1	3.0	21.8	67.0*	1.5
CN1CCN(S(=O)(=O)c2cccc([N+](=O)[O-])c2)CC1	nt	2.8	nt	1.3
Cn1c(C(=O)N2COCC2(C)C)cc2c(=O)n3ccccc3nc21	-3.9	0.6	53.1*	-1.7
CC(C)(C)C(=O)OC12CCCN(C1)/C(=C/c1cccnc1)C2 (configuration not stated)	0.4	nt	nt	nt
CS(=O)(=O)Nc1ccc(C(=O)Nc2ccc3ccccc3c2)cc1	-17.2	1.1	-1.3	30.8*
Nc1nonc1-n1nnc(C(=O)N/N=C/c2ccc(OCc3ccccc3)cc2)c1CN1CCCCC1	2.7	-12.2	-0.1	18.4*
CCN1CCN(CCCNC(=O)c2ccc(/C=C3/Oc4ccccc4N(Cc4cccc(C)c4)C3=O)cc2)CC1	nt	64.0*	27.1	-4.7
Cc1ccc(C(=O)COC(=O)CCS(=O)(=O)c2ccccc2)cc1[N+](=O)[O-]	8.3	-8.9	nt	-2.5
O=C(NCc1c(F)cccc1F)C1C2C=CC3(CN(Cc4ccccc4)C(=O)C13)O2 (configuration not stated)	1.5	nt	nt	nt
CCc1sc(C(=O)Nc2ccc(NC(C)=O)cc2)cc1C	4.2	3.3	-0.5	11.1*
SMILES	sPLA2-III inh	UBC13 inh	SUMO HTRF inh	GRIN3A LBD mod
N#CCC(=O)N/N=C/c1c2ccccc2cc2ccccc12	-19.6	-4.1	2.6	-0.5
O=C(O)C1CCC1C(=O)Nc1nc(-c2ccc(Cl)s2)cs1 (configuration not stated)	-0.7	0.5	-0.3	1.4
S=c1nc2[nH]c3ccccc3c2n[nH]1	7.3	nt	nt	20.4*
N#CCC[C@@H]1CC[C@]2(CCCN(S(=O)(=O)C3CCCCC3)C2)O1	5.8	nt	nt	nt
COc1ccc(N2CCN(C(CNC(=O)C(=O)NCC3CCCO3)c3ccco3)CC2)cc1 (configuration not stated)	15.1	-10.2	5.8	10.0*
Cc1ccc2cccc(Oc3ncnc4scc(-c5ccc(Cl)cc5)c34)c2n1	-4.6	-14.3	-6.8	11.2*
Nc1c(S(=O)(=O)c2ccccc2)c2nc3ccccc3nc2n1/N=C/c1cccc(O)c1	-5.2	2.9	-31.3	25.2*
O=C(NCCc1ccccc1)OCc1cn(Cc2ccc(C(F)(F)F)cc2)nn1	-2.0	nt	nt	nt
COCCn1c(=NC(=O)c2sc3ccccc3c2Cl)sc2cc(S(N)(=O)=O)ccc21	-6.5	9.2	12.9	23.1*
O=S1(=O)c2c(NCc3ccco3)cccc2Oc2ccccc2CN1Cc1cn(Cc2ccc(Cl)cc2)nn1	2.5	nt	nt	nt
COC(=O)[C@]12C[C@H](CC(=O)NCc3cccs3)C(=O)N(Cc3cccc4ccccc34)C1=C[C@H](C(C)(C)C)O[C@@H]2C	-14.8	nt	nt	nt
O=C(Nc1ccc(S(=O)(=O)N2CCCC2)cc1)Nc1ccc(F)cc1F	-23.2	8.7	-22.0	36.9*
O=C(NCC1COc2ccccc2O1)c1ccc(NC(=O)C(Cl)Cl)cc1 (configuration not stated)	-2.7	nt	nt	nt
O=[N+]([O-])c1ccc(-c2ccc(/C=N/O)o2)cc1	5.4	-2.6	12.5	33.0*
N#C/C(C(=O)Oc1ccccc1)=C1\C=Cc2ccccc2N1	7.3	12.4	16.1	20.1*
CCc1ccc(NC(=O)CSc2nc3n[nH]c(C)c3c(=N)n2-c2cccc(OC)c2)cc1	-25.1	3.6	-5.2	23.1*
CC(=O)c1cccc(NC(=O)C(OC(=O)c2ccccc2NS(=O)(=O)c2cccs2)c2ccccc2)c1 (configuration not stated)	-38.8	-38.5	8.8	29.8*
Cc1ccccc1NC(=O)[C@@H]1CCCN1S(=O)(=O)c1cccc2cccnc12	5.9	nt	nt	nt
CN(C)CC(=O)N[C@@H]1C[C@@H]2O[C@@H](CO)CC[C@@H]2O[C@@H]1CCc1ccc(C2=CCCCC2)cc1	-18.4	nt	nt	nt
CC(=O)c1ccc([C@H](O)[C@H](C)C(=O)N(C)c2ccccc2)cc1	6.3	nt	nt	nt
Cc1cccc(NC(=O)c2cc3c([nH]c4ccccc43)c(C)n2)c1C	13.2	?	18.3	14.0*
Nc1[nH]c2cc(Cl)ccc2c1C(=O)NCCc1ccc(Cl)cc1	-13.8	nt	nt	nt
COC(=O)[C@]12C[C@H](CC(=O)NCc3cccc(C(F)(F)F)c3)C(=O)N(CCc3ccc(OC)c(OC)c3)C1=C[C@H](C1CCCC1)O[C@@H]2C	-20.3	nt	nt	nt
Nc1ccc(C(=O)OCc2csc(-c3ccccc3)n2)cc1[N+](=O)[O-]	5.1	5.9	3.4	29.4*
CCc1ccc(NC(=O)Cn2c(=O)n(CCC(=O)NC3CCN(Cc4ccccc4)CC3)c(=O)c3ccccc32)cc1	9.0	15.9	19.2	0.5
O=C(Nc1cc(-c2ccccc2)cs1)c1ccco1	0.0	-2.9	nt	12.3*
COc1cc(NC(=O)COc2ccc(Cl)cc2)ccc1-c1cc2ccccc2oc1=O	6.3	13.3	4.4	10.2*

High-throughput results as filed in PubChem.
